Assay results taken from the supplement of paper PMC10981050.
“And” between values parts separate entries of the source, which are not always exact repeats. Identical values can stand only once. Counter-ions that a name gives are not always drawn.

Tests used:
Assay in all cases: cell viability relative to vehicle control; higher = less cytotoxic
Details in all cases: 10 µM
K562 = system: K562
In short: (§1)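 Screening covered the Selleck bioactive, kinase and epigenetic probe libraries, less identity-inconsistent compounds, on CRISPR-edited mutant clones and isogenic wild-type clones of four leukaemia lines. Cells, at 2000 per well in 50 µL medium, received a single 10 µM acoustically dispensed dose. After 48 h the supernatant was removed and CellTiter-Glo luminescence was read. Viability was analysed in Genedata Screener as percent of the on-plate vehicle control.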

MARIMO = system: MARIMO
In short: as §1

MOLM14 = system: MOLM14
In short: as §1

OCI-AML2 = system: OCI-AML2
In short: as §1

| SMILES | cell viability (K562; SRSF2 genotype: SRSF2 P95H/wt) | cell viability (K562; SRSF2 genotype: SRSF2 wt/wt) | cell viability (MARIMO; SRSF2 genotype: SRSF2 P95H/wt) | cell viability (MARIMO; SRSF2 genotype: SRSF2 wt/wt) | cell viability (MOLM14; SRSF2 genotype: SRSF2 P95H/wt) | cell viability (MOLM14; SRSF2 genotype: SRSF2 wt/wt) | cell viability (OCI-AML2; SRSF2 genotype: P95H/wt) | cell viability (OCI-AML2; SRSF2 genotype: wt/wt) |
| --- | --- | --- | --- | --- | --- | --- | --- | --- |
| CC(C)(CO)C(O)C(=O)NCCC(=O)O [Calcium D-Panthotenate] | 95.3% and 94.5% | 95.3% | 95.1% | 105% | 96.8% | 97.2% | 95.4% | 94% |
| Oc1ccc2c(c1)OC[C@H]1c3cc4c(cc3O[C@@H]21)OCO4 [Maackiain] | 82.8% and 87.4% | 79.4% | 80% | 83.8% | 90.7% | 85.4% | 82.3% | 84.6% |
| C[C@H](NCc1ccc(OCc2cccc(F)c2)cc1)C(N)=O [Safinamide] | 101% and 109% | 107% | 103% | 105% | 98.7% | 106% | 104% | 106% |
| CC(C)OC(=O)CCC/C=C\C[C@@H]1[C@@H](CC[C@@H](O)CCc2ccccc2)[C@H](O)C[C@@H]1O [Latanoprost] | 93% and 96.4% | 90.1% | 89.6% | 92.5% | 88% | 103% | 97.8% | 98.3% |
| CN1CCN(c2ccc(-c3ccncc3-c3cc(F)c(O)c(F)c3)cc2)CC1 | 94.2% and 97.1% | 95.9% | 80.1% | 85.4% | 66.4% | 88.8% | 99.5% | 91.1% |
| CNCc1ccc(C)c(NC(=O)c2ccc(Nc3nc(-c4ccccc4)c4ccccc4n3)cc2)c1 | 0.99% and 1.39% | 1.34% | 0.68% | 0.61% | 0.42% | 0.52% | 0.4% | 0.57% |
| CN1CCC(=C2c3ccccc3CC(=O)c3sccc32)CC1 [Ketotifen fumarate (Zaditor)] | 104% and 101% | 97.7% | 94.7% | 104% | 94.6% | 101% | 91% | 107% |
| CCOC(=O)[C@@H](N)Cc1ccc(-c2cc(O[C@H](c3ccc(Cl)cc3-n3ccc(C)n3)C(F)(F)F)nc(N)n2)cc1 [LX1606 hippurate] | 64.2% and 52.4% | 57.2% | 68.9% | 72.7% | 14.2% | 44.5% | 4.73% | 12.2% |
| N#Cc1ccc2ncnc(NCCc3ccccc3)c2c1 [Senexin A] | 85% and 87.1% | 92.4% | 91.8% | 94% | 77.1% | 95.1% | 58.2% | 63% |
| Cc1cc(C)nc(NS(=O)(=O)c2ccc(N)cc2)n1 [Sulfamethazine Sodium Salt] | 105% and 99.9% | 102% | 106% | 106% | 100% | 106% | 88.5% | 113% |
| CSc1ccc(C(=O)/C=C/c2cc(C)c(OC(C)(C)C(=O)O)c(C)c2)cc1 [Elafibranor] | 91.2% and 99.2% | 88.1% | 91.3% | 91% | 34.2% | 30% | 61.7% | 57% |
| NS(=O)(=O)c1cc2c(cc1Cl)NC(C(Cl)Cl)NS2(=O)=O (stereo not drawn) [Trichlormethiazide (Achletin)] | 102% and 101% | 102% | 108% | 99.7% | 94.7% | 106% | 112% | 110% |
| C=CC(=O)Nc1ccc(CN2C(=O)N(c3cc(OC)cc(OC)c3)Cc3cnc(Nc4ccc(N5CCN(C)CC5)cc4)nc32)cc1 | 66.2% and 73.3% | 77.8% | 81.2% | 78.8% | 37.9% | 40.1% | 25.8% | 34.5% |
| C[C@H](CCC(=O)O)[C@H]1CC[C@H]2[C@@H]3C[C@H](O)[C@@H]4C[C@H](O)CC[C@]4(C)[C@H]3CC[C@]12C [Hyodeoxycholic acid (HDCA)] | 92.5% and 93.9% | 88.6% | 87.5% | 94.3% | 93.5% | 97.5% | 93.1% | 97.4% |
| COc1cc2nccc(Oc3ccc(NC(=O)NC4CC4)c(Cl)c3)c2cc1C(N)=O [E7080 (Lenvatinib)] | 63.7% and 82.7% | 67.5% | 83.9% | 89.3% | 34.6% | 28.1% | 50.9% | 56.1% |
| Cc1cn([C@@H]2C[C@@H](O)[C@H](CO)O2)c(=O)[nH]c1=O [Telbivudine (Sebivo, Tyzeka)] | 96.7% and 104% | 101% | 105% | 102% | 99.2% | 108% | 113% | 102% |
| Nc1c(Br)cc(Br)cc1CN[C@H]1CC[C@H](O)CC1 [Ambroxol] | 97.6% and 99.3% | 98.9% | 96.2% | 96.7% | 101% | 102% | 104% | 112% |
| N=C(N)Nc1ccc(C(=O)Oc2ccc3cc(C(=N)N)ccc3c2)cc1 [Nafamostat mesylate] | 90.4% and 98.9% | 89.4% | 77.2% | 76% | 94.2% | 89.4% | 83.2% | 85.1% |
| CC(C)c1c(C(=O)Nc2ccccc2)c(-c2ccccc2)c(-c2ccc(F)cc2)n1CC[C@@H](O)C[C@@H](O)CC(=O)O [Atorvastatin calcium (Lipitor)] | 67.2% and 88.5% | 56.9% | 52% | 50.4% | 67.7% | 91.5% | 41.1% | 45.6% |
| C#C[C@]1(O)CC[C@H]2[C@@H]3CCC4=CC(=O)CC[C@@H]4[C@H]3C(=C)C[C@@]21CC [Etonogestrel] | 82.9% and 75.4% | 80.4% | 78.6% | 88.8% | 84.9% | 89.9% | 88% | 88.3% |
| N=C1CCCN1Cc1[nH]c(=O)[nH]c(=O)c1Cl [Tipiracil hydrochloride] | 101% and 109% | 104% | 109% | 112% | 110% | 105% | 102% | 94.7% |

| SMILES | cell viability (K562; SRSF2 genotype: SRSF2 P95H/wt) | cell viability (K562; SRSF2 genotype: SRSF2 wt/wt) | cell viability (MARIMO; SRSF2 genotype: SRSF2 P95H/wt) | cell viability (MARIMO; SRSF2 genotype: SRSF2 wt/wt) | cell viability (MOLM14; SRSF2 genotype: SRSF2 P95H/wt) | cell viability (MOLM14; SRSF2 genotype: SRSF2 wt/wt) | cell viability (OCI-AML2; SRSF2 genotype: P95H/wt) | cell viability (OCI-AML2; SRSF2 genotype: wt/wt) |
| --- | --- | --- | --- | --- | --- | --- | --- | --- |
| NS(N)(=O)=O [Sulfamide] | 104% and 96% | 108% | 98.6% | 103% | 102% | 107% | 98.4% | 108% |
| COc1ccc(C[C@@H](C)NC[C@H](O)c2ccc(O)c(NC=O)c2)cc1 [Arformoterol Tartrate] | 97.2% and 91.1% | 98.8% | 85.2% | 106% | 86.5% | 90.9% | 109% | 103% |
| CCN1CC(CCN2CCOCC2)C(c2ccccc2)(c2ccccc2)C1=O (stereo not drawn) [Doxapram HCl] | 104% and 111% | 112% | 112% | 111% | 104% | 109% | 111% | 95.4% |
| CC1CCC2(C(=O)O)CCC3(C)C(=CCC4C5(C)CCC(OC6OCC(O)C(O)C6O)C(C)(C)C5CCC43C)C2C1(C)O (stereo not drawn) [Ziyuglycoside II] | 100% and 99.1% | 101% | 97.4% | 99% | 103% | 99% | 99.6% | 95.6% |
| N/N=c1\[nH][nH]/c(=N\N)c2ccccc12 [Dihydralazine sulphate] | 93.9% and 93.2% | 95.5% | 95.3% | 94.3% | 106% | 103% | 93% | 95.4% |
| Clc1ccc(C(Cn2ccnc2)OCc2c(Cl)cccc2Cl)c(Cl)c1 (stereo not drawn) [Isoconazole nitrate (Travogen)] | 73.3% and 76.4% | 68.3% | 70.2% | 73.2% | 77.6% | 79.6% | 75.9% | 69.7% |
| Cn1c(=O)cc(C(=O)Nc2ccc3c(c2)OCCO3)c2ccccc21 | 97.4% and 96% | 94% | 99% | 104% | 102% | 100% | 93.4% | 101% |
| CC[C@H]1OC(=O)[C@H](C)[C@@H](O[C@H]2C[C@@](C)(OC)[C@@H](O)[C@H](C)O2)[C@H](C)[C@@H](O[C@@H]2O[C@H](C)C[C@H](N(C)C)[C@H]2O)[C@](C)(O)C[C@@H](C)CN[C@H](C)[C@@H](O)[C@]1(C)O [Azathramycin] | 104% and 112% | 115% | 107% | 104% | 109% | 108% | 111% | 97.8% |
| COc1cc2nccc(Oc3ccc(NC(=O)C4(C(=O)Nc5ccc(F)cc5)CC4)cc3)c2cc1OC [Cabozantinib malate] | 21% and 29.7% | 23.6% | 67.3% | 87.3% | 6.23% | 7.8% | 23.3% | 27.8% |
| O=C(NO)c1cnc(NC2(c3ccccc3)CC2)nc1 | 8.09% and 28.4% | 35.4% | 3.94% | 3.14% | 4.83% | 1.94% | 0.88% | 2.07% |
| C[C@H]1[C@H](NC(=O)/C(=N\OC(C)(C)C(=O)O)c2csc(N)n2)C(=O)N1S(=O)(=O)O [Aztreonam (Azactam, Cayston)] | 106% and 99.5% | 109% | 96.8% | 112% | 103% | 108% | 98.4% | 104% |
| CC1(C)C=C(CN2C/C(=C\c3ccc(F)cc3)C(=O)/C(=C/c3ccc(F)cc3)C2)C(C)(C)N1O | 1.83% and 3.61% | 1.04% | 0.52% | 1.15% | 0.27% | 0.28% | 0.24% | 0.32% |
| CN1CCN(c2cccc(Nc3nc4c(-c5ccc(S(C)(=O)=O)cc5)cccn4n3)c2)CC1 | 68% and 76.9% | 70.5% | 67.1% | 67.8% | 3.24% | 3.52% | 11.9% | 22.6% |
| COc1ccc(CCC(=O)Nc2nc3ccc(Cl)cc3s2)cc1OC | 95.4% and 97% | 92% | 97.3% | 96.3% | 94.6% | 97.8% | 91.4% | 87.5% |
| COC(=O)CC1CC(c2ccc(O)cc2)=NO1 (stereo not drawn) | 113% and 102% | 104% | 102% | 112% | 77.1% | 102% | 104% | 103% |
| O=C(Nc1cc(Cl)cc(Cl)c1O)c1c(O)c(Cl)cc(Cl)c1Cl [Oxyclozanide] | 96% and 91.7% | 97.8% | 97.2% | 108% | 99.1% | 103% | 102% | 99.9% |
| Nc1cccc(S(=O)(=O)N2CCCN(S(=O)(=O)c3ccc4c(c3)OCCO4)CC2)c1 | 90.8% and 101% | 101% | 96.3% | 98.8% | 90.5% | 97.7% | 101% | 97.5% |
| Clc1ncnc2nc[nH]c12 [6-Chloropurine] | 88.9% and 82.6% | 82.7% | 92.3% | 87% | 88.9% | 90.3% | 83.3% | 87.9% |
| NN1CC(=O)NC1=O [1-Aminohydantoin Hydrochloride] | 103% | 97.1% | 99.8% | 106% | 97.1% | 101% | 89.2% | 106% |
| O=C(O)c1cc(O)c2c(c1)[C@@H]([C@H]1c3cc(C(=O)O)cc(O)c3C(=O)c3c(O[C@@H]4O[C@H](CO)[C@@H](O)[C@H](O)[C@H]4O)cccc31)c1cccc(O[C@@H]3O[C@H](CO)[C@@H](O)[C@H](O)[C@H]3O)c1C2=O [Sennoside B] | 75.3% and 75.2% | 81.5% | 79.3% | 88.2% | 76.2% | 75.6% | 77.4% | 87.7% |
